# D2 ag-1: HTS Assay for Allosteric Agonists of the Human D2 Dopamine Receptor: Primary Screen for Agonists; AID 485358, 2010; activation, % at 2 µM; HEK293 T-REx D2 cells, calcium flux agonist mode; 0.53% of 340,000 active; D(2) dopamine receptor (Homo sapiens), P14416;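 active = activation over 3 SD above normal in the single-dose calcium agonist read, cut at about 30% in these data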; also: 0% is about no effect
# Target sequence (P14416 whole entry, looked up): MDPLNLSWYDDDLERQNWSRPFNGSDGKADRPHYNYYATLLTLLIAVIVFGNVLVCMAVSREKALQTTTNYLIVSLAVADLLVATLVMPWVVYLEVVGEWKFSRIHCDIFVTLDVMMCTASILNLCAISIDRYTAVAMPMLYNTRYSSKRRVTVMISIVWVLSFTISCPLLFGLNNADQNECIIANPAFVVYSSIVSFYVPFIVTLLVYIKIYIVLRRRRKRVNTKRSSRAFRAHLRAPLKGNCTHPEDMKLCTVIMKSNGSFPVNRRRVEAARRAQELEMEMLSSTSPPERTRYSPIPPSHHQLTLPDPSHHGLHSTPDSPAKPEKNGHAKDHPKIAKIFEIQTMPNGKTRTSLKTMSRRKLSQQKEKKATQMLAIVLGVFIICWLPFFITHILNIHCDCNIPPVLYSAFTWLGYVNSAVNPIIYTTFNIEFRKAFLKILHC
#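 HEK293 Trex D2 cells, tetracycline-induced, o/n 30 C 5% CO2; no-wash Ca dye, RT 30–90 min; 10-cycle baseline, 23 nl cpd added, kinetic Ca read 180 s; agonist hits = positive Ca response.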
# D2 PAM-1: HTS Assay for Positive Allosteric Modulators of the Human D2 Dopamine Receptor: Primary Screen for Potentiators. potentiation, % at 10 µM. AID 485347, 2010. HEK293 T-REx D2, calcium flux, EC20 dopamine potentiation. D(2) dopamine receptor (Homo sapiens), P14416. 0.34% of 340,000 active;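 active = potentiation over 3 SD above the plate norm, cut at about 30% in these data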; also: 0% is about no effect
#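 Cells plated with tetracycline inducer and held overnight at 30 C; calcium dye loaded 30–90 min at room temperature; baseline taken, compound added and read 180 s; EC20 dopamine then added and read 180 s.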
# D2 ag-2: Beta-Arrestin HTS for Positive Allosteric Modulators of the Human D2 Dopamine Receptor: Agonists | D(2) dopamine receptor (Homo sapiens), P14416 | DiscoveRx PathHunter D2 beta-arrestin, luminescence, 90 min; 100% = 57 uM dopamine signal | activation, % (concentration not given with the values) | 0.084% of 360,000 active | AID 624465, 2012; in the data active = activation above about 40%; inconclusive = between about 15% and that limit
#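 DiscoveRx PathHunter D2 beta-arrestin cells (2,100/well) attached overnight, then compound-stimulated 90 min at 37 C in HBSS/10 mM HEPES/0.1% Tween-20 buffer; beta-galactosidase complementation read by luminescence after 1 h at ambient temperature. Dopamine 57 uM final (EC100) as control.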
# D2 PAM-2: Beta-Arrestin HTS for Positive Allosteric Modulators of the Human D2 Dopamine Receptor: Potentiators; D(2) dopamine receptor (Homo sapiens), P14416; DiscoveRx D2 beta-arrestin cells, luminescence, 90 min; 100% = 57 uM dopamine signal; potentiation, % (concentration not given with the values); 0.23% of 360,000 active; AID 624464, 2012; in the data active = potentiation above about 50%; inconclusive = mostly about 30% to 49%
#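 PathHunter beta-arrestin assay in DiscoveRx D2 cells. Compounds were added with an EC20 of dopamine (50 nM final) for 90 min at 37 deg C. Luminescence was read 1 h after detection reagent, with 57 uM dopamine as the EC100 control.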
# D2 antag: HTS Assay for Allosteric Antagonists of the Human D2 Dopamine Receptor: Primary Screen for Antagonists | HEK293 TREx D2 cells, calcium flux, dopamine EC80 | inhibition, % at 10 µM | 2% of 340,000 active | AID 485344, 2010; in the data active = inhibition above about 30%; inactive = below that, where a call was filed; also: 0% is about no effect
#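 HEK293 T-REx D2 cells, tet-induced, calcium dye no-wash. Cpd pintool add, 180 s kinetic, then EC80 DA, 180 s kinetic. Ca flux read.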
# An asterisk follows results filed as active; ? = inconclusive; · = no result shown. Shown are actives, neighbours in structure and some others; about 2.4% of the full set was active somewhere.
SMILES,D2 ag-1,D2 PAM-1,D2 ag-2,D2 PAM-2,D2 antag
COCCNC(=S)N(CCc1c(C)[nH]c2ccc(Cl)cc12)Cc1cccs1,0.5,2.2,1.4,-1.2,5.3
COc1ccccc1C1CCN(Cc2cccc([N+](=O)[O-])c2)CC1,0.1,-26.7,-1.9,-28.2,110.0*
Cc1c(-c2ccccc2)n(-c2ccc(Cl)cc2)c2nc3c(c(=O)n(C)c(=O)n3C)n12,1.0,-2.5,·,·,·
CCc1ccccc1NC(=S)N(CCN1CCOCC1)C1CCN(C(C)=O)CC1,-1.3,0.5,-3.8,-1.1,30.9*
Cc1cccc(N/C=C/C(=O)c2cccs2)c1C,-0.6,-3.0,-4.1,-23.9,3.8
CCCCN(C)c1nnc(NC(=O)Nc2cccc(C(C)=O)c2)s1,-1.5,-3.5,·,·,·
N#Cc1ccc(NC(=O)COC(=O)CSc2nnc(-c3ccc(Cl)cc3)o2)cc1,1.8,-0.7,0.0,1.6,31.3*
Cc1[nH]n2c(=O)cc(Cc3ccccc3)nc2c1C#N,0.7,0.7,-2.6,-0.7,41.6*
O=c1c2oc3ccccc3c2n(Cc2ccccc2F)c(=O)n1Cc1ccccc1,0.2,-7.6,·,·,·
O=C(Nc1ccc(F)c(F)c1)C1CCN(S(=O)(=O)c2cccc3nonc23)CC1,-2.3,30.2*,-16.1,0.7,-0.2
COc1ccc(C/C(N)=N/OC(=O)C(c2ccccc2)c2ccccc2)cc1OC,1.0,-0.4,7.4,50.1*,-16.6
Cc1ccc(NS(=O)(=O)c2ccc(C)c(NC(=O)COc3ccccc3)c2)c(C)c1,-1.5,-4.5,-8.1,-1.3,66.6*
Cc1csc(=O)n1CCC(=O)OCC(=O)Nc1ccc(C(N)=O)cc1,0.1,-4.5,-5.3,-1.3,-3.2
CS(=O)(=O)N1CCN(c2ccc(NC(=S)NC(=O)c3ccccc3[N+](=O)[O-])cc2)CC1,-0.3,-14.4,3.0,-13.2,32.9*
CC(C)CNc1oc(-c2ccco2)nc1C#N,-1.5,35.8*,-3.2,-25.5,6.4
O=C1C2CCCCN2C(=O)N1CCCCN1CCN(c2cccc(Cl)c2)CC1 (centres undefined),3.2,-17.1,3.5,-11.2,91.7*
Cc1ccccc1-c1noc(-c2cc(C(C)C)[nH]n2)n1,0.2,8.4,·,·,·
COC(=O)COc1cccc2c(=O)n(CC(=O)N3CCCc4ccccc43)ccc12,0.0,6.7,-4.9,-4.7,30.9*
CC1C(=O)N2CCCc3cc(S(=O)(=O)Nc4ccc(Br)cc4F)cc1c32 (centres undefined),-0.1,-5.4,·,·,·
O=S(=O)(c1ccccc1)c1cc(O)ccc1O,0.7,11.9,?,-0.5,1.8
Cc1ccc2c(c1C)NC(=O)CC2c1ccc(Cl)cc1Cl (centres undefined),9.8,1.2,·,·,·
Cc1ccc(N2C(=O)C3C(C2=O)C(C(=O)c2ccc(Cl)cc2)N2CCCC32)cc1 (centres undefined),3.2,18.3,-2.9,-14.2,33.2*
NC(=O)CSc1nc2ccccc2c(=O)n1-c1ccccc1,-0.5,5.2,2.2,-6.6,41.1*
Cc1nn(-c2ccc(Cl)cc2)c(N)c1C(O)(CSc1nccn1C)C(F)(F)F (centres undefined),0.5,6.0,0.7,-4.3,9.2
CC(=O)OCCNc1cc(N2CCN(C)CC2)c2noc3c2c1C(=O)c1ccccc1-3,0.7,-1.3,-1.5,-3.3,0.0
O=c1[nH]c2c(c(=O)[nH]1)CCC2,0.8,-2.0,-5.5,-0.3,36.9*
